Test results reported in PubChem BioAssay (EPA / NIEHS).
Inconclusive results are not listed. Activity calls are given as the source filed them. How the source made its calls: active means hit-call score of the fitted dose curve at least 0.9, where 1 is the maximum; inconclusive means response in the unintended direction; inactive means score below 0.9.

These molecules were tested against guinea pig Serotonin, 5-Hydroxytryptamine Receptor 4 (5HT4), HTR4 (gene 100135548) (UniProt O70528) (assay: NVS_GPCR_g5HT4: NovaScreen (NVS) G Protein-Coupled Receptor Assay for guinea pig Serotonin, 5-Hydroxytryptamine Receptor 4 (5HT4) (AID 2283294)).
guinea pig Serotonin, 5-Hydroxytryptamine Receptor 4 (5HT4), HTR4 (gene 100135548), sequence (O70528 whole entry, looked up): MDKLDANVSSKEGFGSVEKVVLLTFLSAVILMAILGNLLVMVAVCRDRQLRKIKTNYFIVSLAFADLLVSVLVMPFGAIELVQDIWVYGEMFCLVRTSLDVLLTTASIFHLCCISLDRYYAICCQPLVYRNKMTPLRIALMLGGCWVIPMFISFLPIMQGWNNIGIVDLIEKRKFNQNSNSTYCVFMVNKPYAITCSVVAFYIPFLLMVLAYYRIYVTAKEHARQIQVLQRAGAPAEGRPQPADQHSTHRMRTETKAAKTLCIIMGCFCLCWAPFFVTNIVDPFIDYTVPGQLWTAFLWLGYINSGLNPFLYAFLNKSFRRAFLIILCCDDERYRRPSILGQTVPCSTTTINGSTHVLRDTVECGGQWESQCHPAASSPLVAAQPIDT
Protocol: NVS_GPCR_g5HT4 is a biochemical, single-readout assay that uses extracted gene-proteins from Guinea pig striatal membranes in a tissue-based cell-free assay. Measurements were taken 1 hour after chemical dosing in a 48-well plate.NVS_GPCR_g5HT4 is one of one assay component(s) measured or calculated from the NVS_GPCR_g5HT4 assay. It is designed to make measurements of radioligand binding, a form of binding reporter, as detected with scintillation counting signals by Filter-based radiodetection technology.Data from the assay component NVS_GPCR_g5HT4 was analyzed into 1 assay endpoint. This assay endpoint, NVS_GPCR_g5HT4, was analyzed in the positive analysis fitting direction relative to DMSO as the negative control and baseline of activity. Using a type of binding reporter, loss-of-signal activity can be used to understand changes in the binding as they relate to the gene Htr4. Furthermore, this assay endpoint can be referred to as a primary readout, because the performed assay has only produced 1 assay endpoint. To generalize the intended target to other relatable targets, this assay endpoint is annotated to the gpcr intended target family, where the subfamily is rhodopsin-like receptor.
Binding assays used specific radioligands (tritiated, iodinated) with non-radioactive competitive displacement ligands in agonist or antagonist protocols (as indicated) and various reference compounds and inhibitors to titrate specific binding to receptors and transporters. Most enzyme assays (CYPs, kinases, phosphatases, proteases, HDACs) used recombinant protein and specific substrates (fluorescence mostly, some colorimetric and radioactive) and inhibitors, followed by a biochemical separation of substrate and product. All assays for the biochemical HTS were initially run in duplicate at a single concentration (10 uM for CYP450 assays and 25 uM for all others). […] Each assay was run with positive and negative controls, and concurrent controls on every plate. The follow-up (secondary) screen tested active chemical-pairs in concentration series, as well as a few additional assays not tested in the primary screen, some selected negative inactives, and several cases re-run in the concentration series for confirmatory purposes.
With `C[C@@H](Oc1ccc(CNC(=O)c2cccnc2Oc2ccc3c(c2)OCO3)c(F)c1)C(=O)O` the outcome was “inactive”.
With `c1ccc(C(O[C@@H]2CCCN(CCc3ccc4c(c3)OCO4)C2)c2ccccc2)cc1` the AC50 was 3.4 µM (active).
For `O=S(=O)(O)c1ccc(N=Nc2c(O)ccc3cc(S(=O)(=O)O)ccc23)cc1`, the AC50 was 35.6 µM (active).
For `Cc1ccc(S(=O)(=O)NC(=O)NN2CCCCCC2)cc1`, the outcome was “inactive”.
`Cc1nccn1-c1ccc(Sc2cccc(C3(C(N)=O)CCOCC3)c2)cc1` was tested, and the outcome was “inactive”.
With `CCCCOC(=O)c1ccccc1` the outcome was “inactive”.
With `C=CCc1cc(S(=O)(=O)c2ccc(O)c(CC=C)c2)ccc1O` the AC50 was 10 µM (active).
With `CCCCCCCCCC` the outcome was “inactive”.
In the case of `CC(C)C(=O)Nc1ccc([N+](=O)[O-])c(C(F)(F)F)c1`, the AC50 is reported as 6.71 µM (active).
For `CCN(CC)C(=S)SSC(=S)N(CC)CC`, the AC50 was 19 µM (active).
With `COc1cc(C(C)C)c2c(c1)S(=O)(=O)N(COc1cc(=O)n3cccc(OCCN4CCCCC4)c3n1)C2=O` the AC50 was 1.38 µM (active).
`O=C(O)c1cccc(C[C@@H]2COc3ccc(OCc4nc5cc(F)ccc5s4)cc3[C@@H]2O)c1` was tested, and the outcome was “inactive”.
